Measured values published in ChEMBL document CHEMBL4513160, “CO-ADD screening of MMV (CH) - Small Polar Library”.
Hit rate of the full screen: of about 23,000 compounds, about 30 (0.1%) showed an effect of 50% or more. This is one part of a sample in which strong results are shown more often than they occur. Results with a measured potency or affinity are listed apart.

system: Pseudomonas aeruginosa; details: Concentration 300 ug.mL-1; ASSAY_TEST Inhibition of Bacterial Growth; detection method Absorption (OD600); MEDIA CAMHB; plate type 384well; NBS; CORNING #3640; time 18 hr

Row | Structure (SMILES) | Inhibition [%]
1 | CSCc1noc(CN2CCC(=O)NCC2C)n1 (stereo unspecified) | 2.5
2 | CCc1n[nH]c(=O)n1CC | 16.77
3 | O=C1C=CC(=O)N1C1CCCCC1 | 14.45
4 | O=C(c1cc(F)ccc1Br)N1CCNCC1 | -21.94
5 | CNCc1ncc(C)c(OC)c1C | 22.51
6 | CC(=O)NCc1ccc(C(=O)CSc2ccccn2)s1 | 23.63
7 | CN(Cc1cccc(C#N)c1)C(=O)C1CC1 | 11.31
8 | CN(C)S(=O)(=O)NCc1ccc(Cn2ccnc2)cc1 | -10.43
9 | NC(=O)CCNCc1ccc(Cl)c2cccnc12 | 17.51
10 | NC(=O)C1(NCc2ccc(Br)c3cccnc23)CC1 | 4.47
11 | CC(=O)NCCCNCc1ccc(Br)c2cccnc12 | 29.22
12 | OCc1cccc2ncccc12 | -43.09
13 | O=C(c1nnsc1-c1ccc(Cl)cc1)N1CCSCC1 | -1.35
14 | CN(C)CCCC(=O)N1CCCC(CO)(CC2CC2)C1 (stereo unspecified) | -1.87
15 | CC1CCN(C(=O)CCN2C[C@H](C3CC3)[C@@H](N)C2)CC1 | 0.49
16 | OC(CN1CCn2ccnc2C1)c1ccc(Cl)cc1 (stereo unspecified) | -6.36
17 | CSCCC(O)C(=O)NCCc1scnc1C (stereo unspecified) | -25.65
18 | COCCN(Cc1ccccn1)C(=O)CC1CCNC1 (stereo unspecified) | -0.17

Row | Structure (SMILES) | Inhibition [%]
19 | CN1CCOC[C@H]2CCN(C(=O)c3cccs3)C[C@H]21 | -22.95
20 | CNC(=O)C(C)Sc1nccn1-c1ccc(OC)cc1 (stereo unspecified) | 17.22
21 | N#Cc1cccc(CN2CCCC(O)C2)c1 (stereo unspecified) | 9.18
22 | CN(CCNC(=O)c1cnc[nH]1)Cc1ccc(F)cc1 | 37.03
23 | CNC1(C(=O)OC)CCCCC1 | -2.18
24 | Cc1cc(NC(=O)CSCC(=O)N2CCC2)no1 | 7.6
25 | CCOC(=O)c1nc(C)n(C)n1 | 10.82
26 | c1cc2c(cc1CNc1nnc(C3CC3)o1)OCCO2 | -5.88
27 | O=C(CCCc1cn[nH]c1)N1CCc2ccccc2C1 | 6.06
28 | CCCC(C)NC(=O)c1coc(C)n1 (stereo unspecified) | -6.54
29 | CCN(CC(C)C#N)C(=O)c1ccc(Br)o1 (stereo unspecified) | -3.61
30 | COC(=O)[C@@H]1CCN[C@@H]1C(C)C | 12.69
31 | C1CN(C2CCN(c3nnc(C4CC4)o3)CC2)CCS1 | 8.74
32 | C=C(C)CNC(=O)Nc1cccc(N2CCNC2=O)c1 | -38.18
33 | CCc1ccc(CN(CCO)Cc2nccn2C)nc1 | -17.17
34 | Clc1ccc(-c2noc(CN3CCCNCC3)n2)cc1 | 46.35
35 | NC(=O)c1cc(N2CCCC2)ccn1 | -17.78
36 | Fc1ccc2[nH]cnc2c1 | 26.41
